Bioassay records from PubChem BioAssay.
IL-1B inflam inh: blocks inflammasome-driven IL-1 beta release | AID 743279 | THP-1 LPS/ATP IL-1B secretion, AlphaLISA, 16 h; stronger effect = lower value | activity change, % at 57.5 µM | hit rate 4.7% among 360,000; in the data active = activity change below about -50%; inconclusive = mostly about -30% to -49%; also: % is scaled to controls: 0 for no effect and ±100 for the full control effect
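THP-1 cells pretreated 1 hr with compounds (up to 57.5 uM final), then stimulated with LPS (250 ng/mL final) plus ATP (1.25 mM final); secreted IL-1B measured by AlphaLISA after 16 hr, decreased signal indicating inhibition.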
TGFb SMAD3 inh: blocks TGF-b signaling | HepG2 CAGA-GFP TGF-b/SMAD3 reporter, GFP fluorescence, 18 h; TGF-beta stimulated, 500 pg/mL final | hit rate 1.2% among 410,000 | Potency, µM (highest dose often 46.1 µM), for the others: top-dose activity, negative = inhibition, actives largely listed as inhibitors; also: potency is read from the fitted curve at half-maximal effect; % is scaled to controls: 0 for no effect and ±100 for the full control effect; nearly all actives have a fitted effect of over 65% in size
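First, reporter cells (HEPG2 CAGA-GFP) rested 2 h at 37 degrees C. Next, compounds were pinned in and TGF-beta added to 500 pg/mL final. After 18 h, GFP was imaged per cell and summed per well.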
HepG2 tox: HepG2 cytotoxicity, counter-screen for TGF-b inhibitors; Potency, µM (top dose mostly 46.1 µM), inactives show at the top dose activity change, negative = cytotoxicity, hits mostly cytotoxic; hit rate 0.76% among 410,000; HepG2 CAGA-GFP viability, ATP luminescence, 18 h; also: potency is read from the fitted curve at half-maximal effect
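HepG2 CAGA-GFP cells (1000/well, DMEM with 1% FBS) received compound, then TGF-beta at 500 pg/mL final, and were incubated 18 hours at 37 degrees C. Viability was read by CellTiter-Glo luminescence. Media-only wells were set as complete cell-killing and DMSO as no toxicity.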
TDP1 inh: TDP1 (human) enzyme inhibition; Q9NUW8; hit rate 0.28% among 350,000; recombinant TDP1, AlphaScreen DNA substrate cleavage; Potency, µM (titrated, usually from 130 µM), for inactives: at the top dose activity change, negative = inhibition, hits mostly inhibitors; AID 485290; also: potency is read from the fitted curve at half-maximal effect; % is scaled to controls: 0 for no effect and ±100 for the full control effect; nearly all actives have a fitted effect of over 40% in size
Target sequence (Q9NUW8 whole entry, looked up): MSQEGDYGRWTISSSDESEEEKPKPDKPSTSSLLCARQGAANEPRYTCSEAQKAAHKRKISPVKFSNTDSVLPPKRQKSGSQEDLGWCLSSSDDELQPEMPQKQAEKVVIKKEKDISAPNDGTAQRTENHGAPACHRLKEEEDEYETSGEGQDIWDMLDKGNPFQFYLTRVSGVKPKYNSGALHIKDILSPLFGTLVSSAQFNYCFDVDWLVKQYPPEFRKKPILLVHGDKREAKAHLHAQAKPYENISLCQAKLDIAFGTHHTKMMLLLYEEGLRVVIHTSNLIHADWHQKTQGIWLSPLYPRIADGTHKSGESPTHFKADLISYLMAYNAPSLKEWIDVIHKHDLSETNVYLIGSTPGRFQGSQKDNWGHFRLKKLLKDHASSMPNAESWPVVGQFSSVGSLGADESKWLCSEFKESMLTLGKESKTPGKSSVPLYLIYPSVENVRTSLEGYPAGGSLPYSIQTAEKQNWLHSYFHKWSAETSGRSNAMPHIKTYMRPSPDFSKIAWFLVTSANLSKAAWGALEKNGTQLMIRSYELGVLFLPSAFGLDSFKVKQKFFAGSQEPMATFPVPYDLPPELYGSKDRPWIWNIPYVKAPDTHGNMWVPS
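Recombinant E. coli-expressed Tdp1 (1 nM) preincubated with compound 15 min at RT, then 5'-biotin/3'-phosphotyrosine-FITC DNA substrate (15 nM) added for 5 min. AlphaScreen beads (10 ug/ml) added, 10 min RT; tyrosine-FITC cleavage read as signal loss.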
DT40 TDP1 CPT: growth inhibition of DT40 Tdp1-/-;hTDP1 cells with camptothecin (screen for TDP1 inhibitors). chicken DT40 Tdp1-/-;hTDP1 cells + 20 nM CPT, ATP luminescence, 48 h. Potency, µM (titrated, usually from 46.2 µM), inactives show at the top dose activity change, negative = growth inhibition, hits mostly inhibitors. hit rate 12% among 420,000; also: potency is read from the fitted curve at half-maximal effect; % is scaled to controls: 0 for no effect and ±100 for the full control effect; nearly all actives have a fitted effect of over 55% in size
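Chicken DT40 Tdp1-/- cells complemented with human TDP1, 400 cells/well, exposed to compounds plus 20 nM camptothecin for at least 48 h at 37 C; viability read as ATP content by CellTiter-Glo luminescence.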
TDP1 cell noCPT: qHTS for Inhibitors of human tyrosyl-DNA phosphodiesterase 1 (TDP1): qHTS in cells in absence of CPT | Potency, µM (series often up to 46.2 µM), for inactives: at the top dose activity change, negative = growth inhibition, hits mostly inhibitors | AID 686978, 2013 | hit rate 15% among 420,000 | DT40 Tdp1-/- hTDP1 cells, no CPT, ATP luminescence, 48 h; also: potency is read from the fitted curve at half-maximal effect; % is scaled to controls: 0 for no effect and ±100 for the full control effect; nearly all actives have a fitted effect of over 55% in size
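Cells were dispensed at 400 per well, compounds added by pin tool, plates incubated ≥48 hr at 37 °C, then CellTiter-Glo added for 30 min at room temperature before luminescence reading. Line: DT40 Tdp1-/- complemented with hTDP1; camptothecin omitted.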
The depositor's hits bear a star; i = inactive; ? = inconclusive; . = no result given; ! = a repeat was not active; [ ] = dose if it differs, or a comment. Most compounds without a hit are left out; they make up all but 18% or so of the library. Unless noted, calls follow the shape of the dose curve; as a rule, active = well fitted curve in the direction sought with a large enough effect; inconclusive = small, poorly fitted or top-dose-only effect, or another doubt; inactive = no such curve, though single readings can be large; an effect the other way counts as inactive or inconclusive.

SMILES	IL-1B inflam inh	TGFb SMAD3 inh	HepG2 tox	TDP1 inh	DT40 TDP1 CPT	TDP1 cell noCPT
CN(c1ccccc1)S(=O)(=O)c1cccc(NC(=O)COc2cccc([N+](=O)[O-])c2)c1	-12	-16%	-1%	-2%[56.1 µM]	?	23µM*
COc1cc(Br)c(C2CC(=O)Nc3cc(OC)c(OC)c(OC)c32)cc1OC (stereo not given)	.	0%	-11%	0%	4%	?
CCOC(=O)C1CCCCN1C(=O)/C(=C/c1ccc(OC)cc1)c1ccc(OC)c(OC)c1 (stereo not given)	-11	39%	12%	4%	18µM*	?
Cc1ncoc1C(=O)N1CCCC(C(=O)c2ccc(Oc3ccccc3)cc2)C1 (stereo not given)	0	-19%	-116%	.	6%	-10%
CC1(C(=O)NCc2cccnc2)CCN1C(=O)c1cccc(F)c1 (stereo not given)	47	12%	13%	.	-3%	21%
CCCNC(=O)c1ccccc1NC(=O)c1ccc2c(c1)NC(=O)C(C)S2 (stereo not given)	-23	2%	-13%	3%	10µM*	6.5µM*
CN(C)c1ccc(-c2ccnc3c2CC(C)(C(=O)NCc2ccccc2)O3)cc1 (stereo not given)	46	?	-30%	.	2.9µM*	5.2µM*
COc1ccc(OC)c(-c2nc(C(=O)NCCCN3CCOCC3)cc3c2[nH]c2ccccc23)c1	-2	4%	-22%	.	16µM*	23µM*
COc1ccc(Cn2c(=O)[nH]c3cc(C(=O)N4CCN(c5ccc(C(C)=O)cc5)CC4)ccc3c2=O)cc1	27	10%	-8%	4%	?	15µM*
COc1ccc(NC(=O)CN2C(=O)COc3ccc(S(=O)(=O)N4CCOCC4)cc32)cc1Cl	?	11%	5%	2%	?	18µM*!
S=c1nc(-c2ccccc2)[nH]c2ccccc12	10	-26%	-12%	-6%	?	-25%
Cc1cccc(C(=O)N2c3ncnn3C3(CCCCC3)[C@@H]3CCCC[C@@H]32)c1	.	-4%	-30%	6%	?	23µM*
COC(=O)/C(=C\Nc1ccc(Cl)cc1Cl)NC(=O)c1ccc(Cl)cc1Cl	?	-1%	-34%	4%	21µM*	?
COC(=O)c1cnc(N2CCN(c3ccc(OC)cc3)CC2)c2ccccc12	.	1%	-2%	8%	?	?
Nc1ccc(N(CCO)CCO)cc1	-8	8%	0%	.	12µM*	21µM*
CCN1C(=O)[C@H]2[C@@H](c3ccc(-c4ccc(F)cc4)cc3)N[C@@](C)(C(=O)OC)[C@H]2C1=O	-12	-26%	-12%	-14%	23µM*	21µM*
Fc1ccc(NC(=S)N2CCN(c3cccc(C(F)(F)F)c3)CC2)cc1	8	?	-33%	0%	21µM*	13µM*
O=[N+]([O-])c1cc(-c2nc(-c3ccccc3)no2)ccc1NCCc1ccccc1	.	-5%	1%	9%	-6%	-13%
COc1ccc(OC)c2nc3c(C(=O)NCCN(C)C)cccc3nc12	-100*	?	-42%	.	1.6µM*	2.6µM*
O=C(N/N=C/c1cccc(Cl)c1)C1CCCC1	-13	-4%	-10%	2%	-26%	5%
CCN(CC)CCCCN1c2ccccc2Sc2ccccc21	-70*	?	-83%	.	21µM*	21µM*
CCOC(=O)OCC1OC(c2ccccc2)C=CC1Oc1ccc(F)cc1C (stereo not given)	.	.	.	2%[21 µM]	.	.
CC(Oc1ccccc1)C(=O)Nc1ccc(C(=O)OCc2cc(=O)n3nc(C(C)C)sc3n2)cc1 (stereo not given)	.	-3%	-1%	-1%	4%	-25%
CCOC(=O)CSc1nc2sc3c(c2c(=O)n1CC)CCCC3	.	-4%	-9%	0%[12.3 µM]	-5%	-8%
O=C1CN(C(=O)CSc2ccccn2)c2ccccc2N1	45	6%	-2%	-1%	5%	-5%
SMILES	IL-1B inflam inh	TGFb SMAD3 inh	HepG2 tox	TDP1 inh	DT40 TDP1 CPT	TDP1 cell noCPT
Cc1ccc(C)c(NC(=O)CSc2n[nH]c(-c3ccccn3)n2)c1	60	-21%	-4%	10%[0.0935 µM]	23µM*	18µM*
O=[N+]([O-])c1cc(CN2CCCC2)ccc1Sc1ccc(Cl)cc1	-12	?	-50%	8%	10µM*	8.2µM*
Cc1c(C(=O)NCc2ccc(F)cc2)sc(=O)n1Cc1ccccc1F	?	-6%	-22%	.	?	?
COc1ccccc1-c1nnc(C2CCN(S(=O)(=O)c3ccc(F)c(C)c3)CC2)o1	.	?	-32%	4%	15µM*	?
CCCOc1cc(C)c(S(=O)(=O)NCCOC)cc1C	8	14%	-10%	8%	26µM*	?
COc1ccc(/C=N/OCC(=O)Nc2cc(C)on2)cc1OC	-4	0%	20%	3%	9%	-29%
Cc1cccc(C(C)(C)C)c1OCCCCN1CCCC1	-21	0%	-43%	-5%	?	23µM*
COc1cc(/C=C(\C#N)c2nc3ccccc3n2C)cc(OC)c1OC	.	-18%	-26%	0%[12.3 µM]	29µM*	12µM*
CCOc1ccc(S(=O)(=O)NC(C)C(=O)NCc2cccnc2)cc1 (stereo not given)	11	4%	9%	.	-3%	0%
COc1cc(OC)c2cc(-c3ccncc3)cnc2c1	.	.	.	11%	24µM*	27µM*
COc1ccc(NC(=O)CN(C)S(=O)(=O)c2ccc3c(c2)CCCN3C(C)=O)cc1Cl	.	-25%	-21%	3%	?	21µM*
O=C(COc1c(F)c(F)c(C(F)(F)F)c(F)c1F)Nc1ccc(N2CCOCC2)c(Cl)c1	?	?	-11%	-5%	?	?
Cc1ccc(S(=O)(=O)N(Cc2ccc(C(F)(F)F)cc2)C(=O)N2CCN(C)CC2)cc1	10	-3%	2%	2%	0%	-12%
Nc1nc(N)nc(-c2cccc(Cl)c2)n1	1	?	1%	0%	?	-4%
Nc1nc(SCc2cccnc2)c2ncn(C3OC(CO)C(O)C3O)c2n1 (stereo not given)	-3	-2%	-14%	.	-13%	-3%
